According to ChEMBL document CHEMBL1157539, “Thousands of chemical starting points for antimalarial lead identification” (Nature, 2010):

Tested on: Plasmodium falciparum
Test: GSK_TCMDC: Inhibition of Plasmodium falciparum 3D7 in whole red blood cells, using parasite LDH activity as an index of growth. Test compounds present at 2uM
Type: functional

Row | Structure (SMILES) | Inhibition [%]
1 | Cc1cc(=NN=Cc2ccccc2F)c2cc(C(F)(F)F)ccc2[nH]1 | 100
2 | C[C@H](NC(=O)c1c(CN2CCC(N3CCCCC3=O)CC2)c(-c2cccs2)nc2ccccc12)C1CCCCC1 | 91
3 | O=C(NC1CC1)c1ccc(N2CCC(Cc3ccccc3)CC2)nc1.O=C(O)C(F)(F)F | 95
4 | CCC(C)(C)NC(=O)C(c1cccc(OC)c1)N(C(=O)CNC(=O)c1cccs1)c1ccc2c(c1)OCCO2 (stereo unspecified) | 100
5 | C=C(C)CSc1nc2c(c(=O)n1CCc1ccccc1)C1(CCCC1)Cc1ccccc1-2 | 100
6 | CCN1CCCC1CNC(=O)c1cc2c(-c3ccc(Cl)cc3)nn(C)c2s1 (stereo unspecified) | 96
7 | Cl.O=C(/C=C/c1ccccc1F)NC1CCC(CCN2CCc3ccc(-c4cccnc4)cc3CC2)CC1 (stereo unspecified) | 92
8 | O=C(CSc1nccn1Cc1ccco1)Nc1cc(C(F)(F)F)ccc1Cl | 91
9 | CCc1cc2c(N)nc(N)nc2nc1-c1ccccc1 | 91
10 | CC(=O)Nc1sc(C)c(C)c1CN1CCc2ccccc2C1 | 93
11 | Oc1ccccc1-c1nc2cccnc2n1CCc1cccc(C(F)(F)F)c1 | 93
12 | COc1ccc(S(=O)(=O)Nc2ccc(C(=O)NCc3ccccc3C(F)(F)F)cc2)cc1N1CCN(CC2CC2)CC1.O=C(O)C(F)(F)F | 92
13 | O=C(Nc1cccc(CN2CCCN(Cc3cccc(Cl)c3)CC2)c1)c1ccc(Cl)c(Cl)c1.O=C(O)C(F)(F)F | 89
14 | O=C(Nc1ccnc(N2CC3CC2CN3Cc2cccc(O)c2)c1)c1ccc(F)cc1.O=C(O)C(F)(F)F (stereo unspecified) | 92
15 | O=C(Nc1ccc(Cl)cc1C(=O)Nc1ccncc1)c1ccc(Cl)cc1Cl | 99
16 | CCCOc1cccc(C(=O)N[C@@H](Cc2ccccc2)[C@H](O)CNCc2cccc(OC)c2)c1 | 100
17 | N#Cc1ccc(N/C(=N\c2cccc(Cl)c2Cl)NCc2ccc(Cl)cc2Cl)c(O)c1 | 97
18 | O=C(Nc1cccc(CN2CCCN(Cc3cccc(F)c3)CC2)c1)c1ccc(Cl)c(Cl)c1.O=C(O)C(F)(F)F | 85

Row | Structure (SMILES) | Inhibition [%]
19 | COc1ccc(OC)c(-c2ccc(O)c(CNCC(C)c3ccccc3)c2)c1 (stereo unspecified) | 98
20 | Cl.N#Cc1ccc2c(c1)CN(CCCCNC(=O)c1ccc(-c3ccccc3)cc1)CC2 | 96
21 | CC(=O)Nc1ccc(C2NC(=O)NC(c3ccccc3)=C2c2nc3ccccc3s2)cc1 (stereo unspecified) | 93
22 | CN1CCC(N2CCN(Cc3ccc(-c4ccc(-c5nc6cc(F)ccc6[nH]5)s4)cc3)CC2)CC1.O=C(O)C(F)(F)F | 100
23 | O=C(Nc1cccc(-c2cccc(-c3nc4cc(C(F)(F)F)ccc4[nH]3)c2)c1)c1cccnc1 | 100
24 | CN(C(=O)/C=C/c1cc(C(F)(F)F)ccc1F)C1CCN(CCCCCNC(=O)/C=C/c2ccc(Cl)c(Cl)c2)C1 (stereo unspecified) | 93
25 | COc1ccc2nccc([C@@H](O)CN3CCC(NCc4ccc5cccc(O)c5n4)CC3)c2n1.CS(=O)(=O)O | 94
26 | CCOc1cc(C)ccc1C1CCN(CCCCNC(=O)c2coc(-c3ccc(Cl)cc3)c2)CC1.Cl | 92
27 | O=C(NC1CCN(CC2(c3ccccc3F)CCCC2)CC1)c1cc[nH]n1 | 93
28 | O=C(Nc1cccc(-c2ccc(-c3nc4cc(F)ccc4[nH]3)s2)c1)c1cccnc1 | 100
29 | N#Cc1ccc(CN2CCCN(Cc3cccc(NC(=O)c4cc5ccccc5s4)c3)CC2)cc1.O=C(O)C(F)(F)F | 97
30 | O=C(O)C(F)(F)F.O=S(=O)(NCCN1CCCC1)c1ccc(-c2ccc(CNCc3ccccc3)cc2)s1 | 94
31 | Oc1cccc(-c2nc(-c3ccccc3)c(-c3ccc(Oc4ccc(-c5[nH]c(-c6cccc(O)c6)nc5-c5ccccc5)cc4)cc3)[nH]2)c1 | 91
32 | CCCCCC(C)C(C)c1cc(O)c2c(c1)OC(C)(C)CC2(O)c1ccnn1C (stereo unspecified) | 98
33 | COc1ccc(N2CCN(CCCCNC(=O)c3ccc(NC(=O)c4ccc(Cl)cc4)cc3)CC2)c(OC)c1.Cl | 97
34 | CN(C)CCCOc1ccc(CN2CC[C@H](NC(=O)c3ccc(Cl)c(Cl)c3)C2)cc1Cl.O=C(O)C(F)(F)F | 100
35 | Cc1cc([N+](=O)[O-])ccc1NC(=O)Nc1cccc(C(F)(F)F)c1 | 100
36 | CN(C)C(CNC(=O)c1cc(-c2ccncc2)c(-c2ccc(Cl)c(O)c2)o1)c1ccccc1.O=C(O)C(F)(F)F (stereo unspecified) | 91
